PubChem BioAssay AID624330 (Southern Research Specialized Biocontainment Screening …, 2012)
The whole screen tested about 340,000 compounds, of which about 2,100 (0.62%) were called active.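 How the source made its calls: active means first-screen hits whose inhibition reached a set limit at any dose in the follow-up dose series; inconclusive means inhibition above the set first-screen limit but never retested; inactive means the rest.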 The list is a sample of the results. Results with a measured potency or affinity are listed apart.

Target: Rac GTPase-activating protein 1 (Homo sapiens) (UniProt Q9H0H5)
Assay: MgcRacGAP GTPase-activating activity inhibitors, confirmation, biochemical, ADP Hunter fluorescence, primary and confirmatory (AID 624330);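 further: fluorescence reports GDP produced by GAP-driven GTP hydrolysis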
Details: MgcRacGAP-stimulated Rac1 GTP hydrolysis, at 30 µM, stronger effect = higher value, GST-tagged Rac1 F28L mutant substrate

Sequence of Rac GTPase-activating protein 1 (Homo sapiens) (Q9H0H5 whole entry, looked up): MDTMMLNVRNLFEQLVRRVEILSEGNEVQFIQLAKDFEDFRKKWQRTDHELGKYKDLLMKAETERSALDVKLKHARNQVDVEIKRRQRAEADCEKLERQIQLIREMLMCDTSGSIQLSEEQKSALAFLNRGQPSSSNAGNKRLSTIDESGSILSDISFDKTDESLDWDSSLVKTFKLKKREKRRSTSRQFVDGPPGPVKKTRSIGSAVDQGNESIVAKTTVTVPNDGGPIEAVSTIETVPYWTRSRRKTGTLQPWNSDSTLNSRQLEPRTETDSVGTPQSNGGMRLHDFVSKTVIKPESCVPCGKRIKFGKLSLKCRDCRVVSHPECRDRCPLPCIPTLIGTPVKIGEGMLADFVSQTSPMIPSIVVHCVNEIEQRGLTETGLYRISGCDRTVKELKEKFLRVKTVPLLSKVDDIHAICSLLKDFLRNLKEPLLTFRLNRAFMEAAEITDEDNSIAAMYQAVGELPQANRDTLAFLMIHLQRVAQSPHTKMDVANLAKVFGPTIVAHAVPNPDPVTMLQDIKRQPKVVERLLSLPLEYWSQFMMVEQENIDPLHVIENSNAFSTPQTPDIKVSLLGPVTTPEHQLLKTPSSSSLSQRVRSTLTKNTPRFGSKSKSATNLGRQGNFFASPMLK

inhibition, inactive:
CCN(C(=O)c1ccccc1)c1ccc([N+](=O)[O-])cc1 6.29%, C=CCn1c(N)cc(=O)nc1SCC(=O)Nc1ccc2ccccc2c1 6.15%, NC1=NC(c2ccccc2)CC(=O)N1 (configuration not stated) 0.78%, COc1ccc(OC)c(CN2CCN(CC(=O)Nc3ccccc3C(=O)NC3CC3)CC2)c1 3.43%, Cc1ccc(-n2c(CNc3cccc(Cl)c3)n[nH]c2=S)cc1 -10.3%, CCN(CC)S(=O)(=O)c1cccc(C(=O)NCC2CCCO2)c1 (configuration not stated) -3.29%, S=C(c1ccc(-c2ccccc2Cl)o1)N1CCOCC1 10.6%, CCNc1nc(NCC)nc(N/N=C/c2ccccc2)n1 5.89%, COc1ccccc1/C=N/NC1=NCCCCC1 4.83%, COc1cc(/C=N\Nc2nc(-c3ccc(C)cc3)c(NC(C)=O)s2)ccc1O 17.7%, Cc1cc(C)nc(N/N=C/c2ccc(Cl)cc2)n1 7.83%, CCNc1nc(NCC)nc(N/N=C/c2ccc(Br)cc2)n1 4.59%, COc1cc(/C=N/Nc2nnc3c(n2)[nH]c2ccccc23)ccc1O 9.92%, COc1ccc(/C=N/NC2=NCCCCC2)cc1 -0.36%, Cc1ccc(/C=N/Nc2nc(C)cc(C)n2)cc1 6.97%, CS(=O)(=O)N(CC(=O)N1CCCC1)c1cc(Cl)ccc1Cl 8.42%, Cc1ccc(S(=O)(=O)NCC(c2ccco2)N2CCc3ccccc3C2)cc1 (configuration not stated) 2.71%, Cc1c(N(C)S(=O)(=O)c2ccc(Cl)c(C(=O)NCC3CCCO3)c2)c(=O)n(-c2ccccc2)n1C (configuration not stated) 1.31%, O=C(Nc1nnc(C2CC2)s1)C1CCCCC1 3.57%, CCOc1ccc(CCNC(=O)COC(=O)c2ccc(OC(C)C)cc2)cc1OCC -0.74%, CCOc1ccccc1CN1CCC(O)CC1 15.6%, CCOc1ccccc1CN1CCC(N2CCC(C(=O)NC3CC3)CC2)CC1 9.11%, CCOc1ccc(C(=O)NCCC(=O)NCCCC(=O)O)cc1 -5.31%, O=C(CCS(=O)(=O)c1ccc(Cl)cc1)Nc1nnc(-c2ccco2)o1 3.12%, COc1ccccc1CNCc1cc(Br)ccc1OC 23.1%, COc1ccc(CNCc2ccc(C(F)(F)F)cc2)cc1OC 2.76%, COc1cccc(CNCCO)c1OCc1ccc(Cl)cc1 9.58%, COc1cccc(CNCc2ccccc2OC)c1 22.3%, COc1ccc(CCNC(=O)Cc2cccc(C(F)(F)F)c2)cc1OC 8.81%, COc1ccccc1CNC(=O)CCSCc1cccc(Cl)c1 -0.5%, COc1ccc(CNCCc2ccc([N+](=O)[O-])cc2)c(OC)c1OC 25.1%, COc1ccc(NC(=O)NCCc2cccc(Cl)c2)cc1OC 11.4%, O=C(NCc1ccco1)C1CCCN(c2nnc(-n3cccc3)s2)C1 (configuration not stated) 14.7%, C=CCn1c(SCC(=O)NC2(C)CCS(=O)(=O)C2)nc2ccccc21 (configuration not stated) 1.26%, Cn1c(N)c(C(=O)CSc2nc3ccccc3n2-c2ccccc2)c(=O)n(C)c1=O 4.85%, CCOC(=O)CNC(=O)C1c2ccccc2Oc2ccccc21 3.51%, Cc1csc(NC(=O)c2ccncc2)n1 7.69%, Cc1cc(=O)[nH]c(SCC(=O)Nc2ccccc2[N+](=O)[O-])n1 6.16%, CC(=O)N(C)c1ccc(N=Nc2ccc3ncccc3c2)cc1 -1.54%, COc1ccc(/C=N/NC(=O)c2sc3nc(C)cc(C)c3c2N)cc1 9.68%, CC(C)C1Nc2c(O)cc(Cl)c([N+](=O)[O-])c2C2C=CCC21 (configuration not stated) 11.3%, O=C(O)C1Nc2c(C(F)(F)F)ccc(Cl)c2C2C=CCC12 (configuration not stated) -3.26%, CCCCn1nc(C(=O)N(CC(C)C)c2c(N)n(CCCC)c(=O)[nH]c2=O)c2ccccc2c1=O 9.52%, COc1ccccc1-c1nnc(SCC(=O)NC2CCS(=O)(=O)C2)n1N (configuration not stated) 8.87%, Cc1cnc(C(=O)Oc2c(C)ccc(C)c2C)cn1 -0.23%, Cc1cnc(C(=O)OCC(=O)c2ccc(-c3ccccc3)cc2)cn1 -1.23%, Cc1ccc(S(=O)(=O)N2CCC(C(=O)NCCc3ccccc3)CC2)cc1 2.72%, CSCCC(NC(=O)c1ccccc1Cl)C(=O)NNC(=O)c1ccncc1 (configuration not stated) 7.49%, c1ccc(Cn2cc(-c3ccccc3)cn2)cc1 6.79%, COc1ccc(C(C#N)=C2C=C(Cl)C(=NO)C=C2Cl)cc1 -1.89%, COc1ccc(C(C#N)=C2C=CC(=NO)C(C)=C2Cl)cc1 21.7%, O=C(CN1CCN(c2ccccn2)CC1)Nc1ccccc1 -4.1%, COC(=O)c1ccc(NC(=O)CN2CCN(c3ccccn3)CC2)cc1 2.35%, CC(=O)Nc1ccc(NC(=O)CN2CCN(c3ccccn3)CC2)cc1 6.59%, CC(C)c1ccc(NC(=O)CN2CCN(c3ccccn3)CC2)cc1 7.53%, CN1CCN(C(=O)c2cnn3c(C(F)(F)F)cc(-c4ccc5c(c4)OCO5)nc23)CC1 9.9%, O=c1[nH]c2c(s1)C(c1ccc(O)cc1)C1C3CCC(C3)C1S2 (configuration not stated) 11.5%, C[C@H](NC(=O)[C@H](Cc1ccccc1)n1c(=O)[nH]c2ccccc2c1=O)C(=O)N1CCC[C@H]1C(=O)O -3.53%, O=C1C=C(NCCc2cc(Br)c(O)c(Br)c2)C(=O)c2ncccc21 9.18%, COc1ccc(CCN2C(=O)c3cccnc3C2=O)cc1OC 12.5%, CCOC(=O)C1CCN(C(=O)C2CCN(C(=O)c3ccc([N+](=O)[O-])cc3)CC2)CC1 12%, CCOC(=O)c1ccc(-n2c(=S)sc3c(=O)[nH]c(C)nc32)cc1 16.1%
